Measured values taken from PubChem BioAssay AID463188 (University of Pittsburgh Molecular Library Screening Center, 2010).
The campaign covered roughly 1,300 compounds. About 360 (28%) were called active.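 The calls were made as follows: active = average inhibition of at least 50%, with Z-scores no higher than 3 in both the phospho-tyrosine peptide and fluorescence counterscreens; inactive = the rest.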 The full list was thinned out, with actives kept by preference.

Key:
[1] = retest of Hck:Nef kinase inhibitor hits, confirmation, biochemical, Z-Lyte FRET, 384-well, p-Tyr peptide counterscreen (AID 463188); settings: Recombinant Hck-YEEI:Nef, Z-Lyte FRET kinase assay; measured here: p-Tyr peptide counterscreen; at 10 µM
[2] = target: Tyrosine-protein kinase HCK (Homo sapiens) (UniProt P08631); assay: as above; settings: Recombinant Hck-YEEI:Nef, Z-Lyte FRET kinase assay; at 10 µM; stronger effect = higher value
Tyrosine-protein kinase HCK (Homo sapiens), sequence (P08631 whole entry, looked up): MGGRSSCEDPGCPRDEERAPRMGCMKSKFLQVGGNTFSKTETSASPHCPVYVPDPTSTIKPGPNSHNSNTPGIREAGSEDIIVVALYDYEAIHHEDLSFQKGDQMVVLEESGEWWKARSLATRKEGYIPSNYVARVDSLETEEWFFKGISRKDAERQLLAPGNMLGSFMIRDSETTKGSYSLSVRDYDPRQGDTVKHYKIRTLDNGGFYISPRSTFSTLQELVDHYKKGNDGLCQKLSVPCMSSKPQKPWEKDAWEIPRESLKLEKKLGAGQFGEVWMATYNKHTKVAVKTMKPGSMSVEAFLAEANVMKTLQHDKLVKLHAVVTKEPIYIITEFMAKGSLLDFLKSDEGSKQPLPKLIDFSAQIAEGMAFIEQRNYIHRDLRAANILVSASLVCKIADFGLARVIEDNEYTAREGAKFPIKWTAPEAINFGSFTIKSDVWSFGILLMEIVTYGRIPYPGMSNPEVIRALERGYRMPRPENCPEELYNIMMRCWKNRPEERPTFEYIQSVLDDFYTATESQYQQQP

| Structure (SMILES) | z-score [1] | inhibition [2] |
| --- | --- | --- |
| O=C1NC(=O)N(Cc2ccco2)C(=O)/C1=C\c1ccc(-c2ccc(F)cc2)o1 | 0.915 | 68.2% (active) |
| COc1cc(Cn2c(N)c(C(=O)NCc3ccco3)c3nc4ccccc4nc32)cc(OC)c1OC | 25.8 | 46.4% (inactive) |
